IL1B secr inh: inhibitors of inflammasome signaling (IL-1 beta secretion); THP-1 LPS/ATP IL-1B secretion, AlphaLISA, 16 h; hits give low values; activity change, % at 57.5 µM; 360,000 tested, 4.7% active; AID 743279; in the data active = activity change below about -50%; inconclusive = mostly about -30% to -49%; note: % is set by controls: 0 for no effect and ±100 for the full control effect
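THP-1 cells pretreated 1 hr with compounds (up to 57.5 uM final), then stimulated with LPS (250 ng/mL final) plus ATP (1.25 mM final); secreted IL-1B measured by AlphaLISA after 16 hr, decreased signal indicating inhibition.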
MCF10A rerep: inducers of DNA re-replication in MCF 10A breast cells | MCF 10A DNA re-replication, Hoechst nuclear intensity, 48 h | Potency, µM (doses to about 46.1 µM), for the others: top-dose activity, positive = re-replication, most hits filed as activators | 350,000 tested, 2.9% active | AID 624296; note: potency is the fitted concentration of half-maximal effect; % of control where 0% means no effect; nearly all actives have a fitted effect of over 50% in size
KB-3-1 tox: kills parental KB-3-1 adenocarcinoma cells; KB-3-1 viability, CellTiter-Glo ATP luminescence, 72 h; 400,000 tested, 1.4% active; Potency, µM (top dose mostly 46.1 µM), hits mostly cytotoxic; AID 1347075; note: potency is the fitted concentration of half-maximal effect; % is set by controls: 0 for no effect and ±100 for the full control effect; nearly all actives have a fitted effect of over 60% in size
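Cytotoxicity in the drug-sensitive parental line KB-3-1 was scored as loss of CellTiter-Glo luminescence following 72 h incubation with compound. Values come from curve fitting of normalized concentration-response data.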
KB-V1 MDR tox: kills drug-selected multidrug resistant KB-V1 cells; AID 1347076; Potency, µM (titrated, usually from 46.1 µM), actives largely listed as cytotoxic; KB-V1 MDR cells viability, CellTiter-Glo, 72 h; 400,000 tested, 3.4% active; note: potency is the fitted concentration of half-maximal effect; % is set by controls: 0 for no effect and ±100 for the full control effect; nearly all actives have a fitted effect of over 60% in size
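Compound-treated KB-V1 multidrug-resistant cells, 72 h, 37 degrees C; viability by CellTiter-Glo. Fitted qHTS curves give the values.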
SW480 rerep: inducers of DNA re-replication in SW480 colon cancer cells. SW480 DNA re-replication, Hoechst DNA content imaging, 48 h. Potency, µM (top dose mostly 46.1 µM), without a hit: at the highest dose re-replication activation, actives largely listed as activators. 340,000 tested, 1.8% active. AID 624297; note: potency is the fitted concentration of half-maximal effect; % of control where 0% means no effect; nearly all actives have a fitted effect of over 55% in size
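Image-based DNA-content assay: after two days of treatment, nuclei were labelled with the DNA dye Hoechst and imaged, and hits were compounds raising the count of nuclei showing high fluorescence intensity.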
* hit, by the source's call. Hits are enriched below; roughly 9.9% of the tested compounds scored in any of these assays. Unless noted, calls come from the whole dose curve; as a rule, active = well fitted curve in the direction sought with a large enough effect; inconclusive = small, poorly fitted or top-dose-only effect, or another doubt; inactive = no such curve, though single readings can be large; an effect the other way counts as inactive or inconclusive.

Screening C=CCSc1nc(-c2ccccc2)c(C#N)c(=O)[nH]1 returned IL1B secr inh 21, MCF10A rerep 2%, KB-3-1 tox inactive, KB-V1 MDR tox inactive and SW480 rerep -3%.
Screening CC(=O)OCc1cnc(C)c2oc(=O)c(C(=O)Nc3ccc(C)cc3Cl)cc12 returned KB-3-1 tox inactive and KB-V1 MDR tox inactive.
For Cc1cc(NC(=O)c2ccc(Br)o2)ccc1NC(=O)c1ccco1 the results were MCF10A rerep -3%, KB-3-1 tox inconclusive, KB-V1 MDR tox 10µM* and SW480 rerep -3%.
For CC(CC(=O)O)Nc1ccccc1O (stereo unspecified) the results were IL1B secr inh -18, MCF10A rerep -5%, KB-3-1 tox inactive, KB-V1 MDR tox inactive and SW480 rerep -12%.
Screening COc1ccc(Cl)cc1NC(=O)CN1CCN(Cc2ccccc2)CC1 returned IL1B secr inh -15, MCF10A rerep inconclusive, KB-3-1 tox inactive, KB-V1 MDR tox inconclusive and SW480 rerep -1%.
`O=C(NCC(c1ccc2c(c1)OCO2)N1CCN(c2ccccc2F)CC1)c1ccccc1F` (stereo unspecified) gave KB-3-1 tox inactive and KB-V1 MDR tox inactive.
`CN(c1ccccc1)c1nc(N)c(C#N)c(CC#N)c1C#N` gave IL1B secr inh 22, MCF10A rerep 10%, KB-3-1 tox 15µM*, KB-V1 MDR tox 7.3µM* and SW480 rerep 1%.
C1COCCNCCOCCOCCOCCN1 was read as IL1B secr inh -1, MCF10A rerep -6%, KB-3-1 tox inactive, KB-V1 MDR tox inactive and SW480 rerep 10µM*.
CCCCOCCOCCOCc1cc2c(cc1CCC)OCO2 was read as MCF10A rerep 1% and SW480 rerep -1%.
Oc1ccccc1N1CCN(C(=S)NCCc2ccccc2)CC1 was read as IL1B secr inh -16, MCF10A rerep inconclusive, KB-3-1 tox inconclusive, KB-V1 MDR tox 15µM* and SW480 rerep 8%.
`Oc1cccc2ccc(/C=C/c3ccccc3Br)nc12` gave IL1B secr inh 62, MCF10A rerep inconclusive, KB-3-1 tox inconclusive, KB-V1 MDR tox inconclusive and SW480 rerep 6.5µM*.
Screening Cc1cccc(N2C(=O)CSC23C(=O)N(Cc2cccc(C(F)(F)F)c2)c2ccccc23)c1 (stereo unspecified) returned KB-3-1 tox inconclusive and KB-V1 MDR tox inactive.
Cc1sc2nc3c(C(=O)N4CCCC4)cc(C(=O)c4ccccc4O)cn3c(=O)c2c1C was read as IL1B secr inh inconclusive, MCF10A rerep 9%, KB-3-1 tox inconclusive, KB-V1 MDR tox inconclusive and SW480 rerep 3%.
`CC1Cc2ccccc2N1C(=O)CSc1nnc(CNc2ccccc2)o1` (stereo unspecified) gave IL1B secr inh 17, MCF10A rerep -3%, KB-3-1 tox inconclusive, KB-V1 MDR tox 16µM* and SW480 rerep -2%.
O=[N+]([O-])c1ccc(Nc2nc(N3CCOCC3)nc(N3CCOCC3)n2)cc1 was read as IL1B secr inh -21, MCF10A rerep 2%, KB-3-1 tox inactive, KB-V1 MDR tox inactive and SW480 rerep -20%.
For Cc1cccc(CC2CC(=O)N(c3nc4ccccc4s3)C2=O)c1 (stereo unspecified) the results were IL1B secr inh 18, MCF10A rerep 11%, KB-3-1 tox inactive, KB-V1 MDR tox inconclusive and SW480 rerep -1%.
c1ccc(Nc2nc(N3CCNCC3)nc(N3CCOCC3)n2)cc1 was read as IL1B secr inh -63*, MCF10A rerep inconclusive, KB-3-1 tox inactive, KB-V1 MDR tox inconclusive and SW480 rerep inconclusive.
For CC(=O)Nc1nc(C)c(-c2csc(Nc3ccc(O)cc3)n2)s1 the results were IL1B secr inh -88*, MCF10A rerep 18µM*, KB-3-1 tox 8.2µM*, KB-V1 MDR tox inactive and SW480 rerep inconclusive.
CC/C(=N\Nc1ccc([N+](=O)[O-])cc1)c1ccccc1 was read as IL1B secr inh -51*, MCF10A rerep 16µM*, KB-3-1 tox inactive, KB-V1 MDR tox inactive and SW480 rerep inconclusive.
`C=CCn1c(-c2sc3nc(C)cc(C)c3c2N)n[nH]c1=S` gave IL1B secr inh 16, MCF10A rerep 9.2µM*, KB-3-1 tox inactive, KB-V1 MDR tox inactive and SW480 rerep 26%.
Screening C/C(=N\NC(=S)NCc1ccccc1)c1ccc(Cl)s1 returned IL1B secr inh 8, MCF10A rerep 2%, KB-3-1 tox inactive, KB-V1 MDR tox inactive and SW480 rerep -23%.
Screening O=C(c1ccc(N2CCN(C(=O)c3ccccc3Br)CC2)cc1)c1cccc(F)c1 returned IL1B secr inh -23, MCF10A rerep inconclusive, KB-3-1 tox inconclusive, KB-V1 MDR tox 5.8µM* and SW480 rerep 12%.
For CCOC(=O)C1CCN(C(=O)c2ccc3c(=O)n4nc(Nc5ccccc5OC)sc4nc3c2)CC1 the results were IL1B secr inh -52*, KB-3-1 tox inactive and KB-V1 MDR tox inactive.
`CC(C)(C)NC(=O)COc1ccc(CNCCc2ccccc2)cc1` gave IL1B secr inh 5, MCF10A rerep -3%, KB-3-1 tox inactive, KB-V1 MDR tox inconclusive and SW480 rerep -9%.
Screening N#Cc1c(-c2ccccc2)nc(SCC(=O)N(c2ccccc2)c2ccccc2)[nH]c1=O returned IL1B secr inh 3, MCF10A rerep 1%, KB-3-1 tox inactive, KB-V1 MDR tox inactive and SW480 rerep 0%.
`CC(=O)Nc1ccc(Nc2cc(C)nc3c(-c4ccccc4)cnn23)cc1` gave IL1B secr inh -21, MCF10A rerep inconclusive, KB-3-1 tox inconclusive, KB-V1 MDR tox 16µM* and SW480 rerep 10%.
COc1ccc2c(CC(=O)OCC(=O)N(C)c3c(N)n(Cc4ccccc4)c(=O)[nH]c3=O)coc2c1 was read as IL1B secr inh 11, MCF10A rerep 1%, KB-3-1 tox inactive, KB-V1 MDR tox inactive and SW480 rerep 8%.
O=C(N/N=C/c1ccc(-c2ccccc2Cl)o1)c1ccccc1 was read as IL1B secr inh -19, MCF10A rerep 29µM*, KB-3-1 tox inconclusive, KB-V1 MDR tox inconclusive and SW480 rerep inconclusive.
